# Calls of active or inactive are those of the source.
# Key:
# [1] = system: Plasmodium falciparum Sir2 (PF13_0152, Sir2A); test: Plasmodium falciparum Sir2A binding compounds – biochemical, small-molecule microarray, 635 nm fluorescence, primary screen (AID 1098); conditions: fluorescence 635 nm, higher = more signal;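 also: score merges spot fluorescence intensity with its signal-to-noise ratio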
# [2] = probe aDKK1 binding to arrayed compounds – biochemical, biotinylated probe, 635/667 nm fluorescence, primary screen (AID 1099); conditions: small-molecule microarray, higher = more signal;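 also: score merges 667nm spot fluorescence with signal to noise across triplicate slides; reference of the scale not given here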
# [3] = probe aCHRDL2 binding to arrayed compounds – biochemical, biotinylated probe, 635/667 nm fluorescence, primary screen (AID 1100); conditions: small-molecule microarray, higher = more signal
# [4] = change in splice reporter luminescence, either direction, cell-based, HEK293, spliceosome inhibition project, primary screen (AID 1101); conditions: HEK293 splicing luciferase reporter, 24 h, higher = more signal, called active from +8 up or from −8 down;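 also: HEK293 cells carrying a splicing-competent luciferase reporter gene; test concentration not given here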
# [5] = target: Fibroblast growth factor 10 (Homo sapiens) (UniProt O15520); test: compounds binding fibroblast growth factor 10 – biochemical, small-molecule microarray, 635 nm fluorescence, primary screen (AID 1102); conditions: FGF10 binding, fluorescence 635 nm, higher = more signal
# [6] = system: glycogen synthase kinase-3 (GSK3A per assay name; protocol says GSK3B); test: compounds binding glycogen synthase kinase-3 – biochemical, small-molecule microarray, 635 nm fluorescence, GSK3A, primary screen (AID 1103); conditions: fluorescence 635 nm, higher = more signal; also: the record names both GSK3A and GSK3B
# [7] = target: Epidermal growth factor receptor (Homo sapiens) (UniProt P00533); test: compounds binding epidermal growth factor receptor – biochemical, small-molecule microarray, 635 nm fluorescence, primary screen (AID 1104); conditions: EGFR binding, higher = more signal;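 also: score merges 667 nm emission intensity with spot signal to noise over triplicate slides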
# [8] = target: Follistatin-related protein 3 (Homo sapiens) (UniProt O95633); test: compounds binding follistatin-related protein 3 – biochemical, small-molecule microarray, 635 nm fluorescence, primary screen (AID 1105); conditions: FSTL3 binding, higher = more signal;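 also: score merges emission near 667 nm and signal to noise per printed spot across three slides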
# [9] = target: Dickkopf-related protein 1 (Homo sapiens) (UniProt O94907); test: small molecules binding DKK1 protein – biochemical, small-molecule microarray, 635 nm fluorescence scan, primary screen (AID 1106); conditions: higher = more signal;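 also: score merges emission near 667 nm with signal to noise over three replicate slides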
# [10] = system: Inhibin beta A chain (activin A); test: small molecules binding activin A – biochemical, small-molecule microarray, 635 nm fluorescence scan, primary screen (AID 1107); conditions: INHBA, higher = more signal;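 also: mouse activin A protein probed at 4.33 µg/mL on printed slides; score merges bound-protein fluorescence near 667 nm with spot signal-to-noise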
# Chain of Follistatin-related protein 3 (Homo sapiens) (O95633 whole entry, looked up): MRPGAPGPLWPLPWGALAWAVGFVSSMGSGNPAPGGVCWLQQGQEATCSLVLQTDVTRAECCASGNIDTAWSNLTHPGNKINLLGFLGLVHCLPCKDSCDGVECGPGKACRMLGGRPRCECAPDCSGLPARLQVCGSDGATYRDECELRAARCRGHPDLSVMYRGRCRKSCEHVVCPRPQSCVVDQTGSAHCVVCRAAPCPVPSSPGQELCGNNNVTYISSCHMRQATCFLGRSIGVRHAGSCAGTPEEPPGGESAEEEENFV
# Chain of Fibroblast growth factor 10 (Homo sapiens) (O15520 whole entry, looked up): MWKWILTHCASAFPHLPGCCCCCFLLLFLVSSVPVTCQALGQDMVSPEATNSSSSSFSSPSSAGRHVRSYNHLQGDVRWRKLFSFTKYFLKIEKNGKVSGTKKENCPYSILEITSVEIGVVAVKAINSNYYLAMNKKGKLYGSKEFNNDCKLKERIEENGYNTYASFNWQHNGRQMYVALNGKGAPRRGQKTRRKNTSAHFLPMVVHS
# Chain of Dickkopf-related protein 1 (Homo sapiens) (O94907 whole entry, looked up): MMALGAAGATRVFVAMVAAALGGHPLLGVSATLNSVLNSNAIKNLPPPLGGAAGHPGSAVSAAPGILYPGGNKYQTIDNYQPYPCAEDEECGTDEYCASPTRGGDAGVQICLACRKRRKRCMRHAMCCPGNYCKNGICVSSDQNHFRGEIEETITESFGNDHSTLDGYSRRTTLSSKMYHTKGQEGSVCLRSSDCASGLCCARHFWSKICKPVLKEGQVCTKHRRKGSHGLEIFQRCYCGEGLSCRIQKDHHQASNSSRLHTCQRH
# Chain of Epidermal growth factor receptor (Homo sapiens) (P00533 whole entry, looked up): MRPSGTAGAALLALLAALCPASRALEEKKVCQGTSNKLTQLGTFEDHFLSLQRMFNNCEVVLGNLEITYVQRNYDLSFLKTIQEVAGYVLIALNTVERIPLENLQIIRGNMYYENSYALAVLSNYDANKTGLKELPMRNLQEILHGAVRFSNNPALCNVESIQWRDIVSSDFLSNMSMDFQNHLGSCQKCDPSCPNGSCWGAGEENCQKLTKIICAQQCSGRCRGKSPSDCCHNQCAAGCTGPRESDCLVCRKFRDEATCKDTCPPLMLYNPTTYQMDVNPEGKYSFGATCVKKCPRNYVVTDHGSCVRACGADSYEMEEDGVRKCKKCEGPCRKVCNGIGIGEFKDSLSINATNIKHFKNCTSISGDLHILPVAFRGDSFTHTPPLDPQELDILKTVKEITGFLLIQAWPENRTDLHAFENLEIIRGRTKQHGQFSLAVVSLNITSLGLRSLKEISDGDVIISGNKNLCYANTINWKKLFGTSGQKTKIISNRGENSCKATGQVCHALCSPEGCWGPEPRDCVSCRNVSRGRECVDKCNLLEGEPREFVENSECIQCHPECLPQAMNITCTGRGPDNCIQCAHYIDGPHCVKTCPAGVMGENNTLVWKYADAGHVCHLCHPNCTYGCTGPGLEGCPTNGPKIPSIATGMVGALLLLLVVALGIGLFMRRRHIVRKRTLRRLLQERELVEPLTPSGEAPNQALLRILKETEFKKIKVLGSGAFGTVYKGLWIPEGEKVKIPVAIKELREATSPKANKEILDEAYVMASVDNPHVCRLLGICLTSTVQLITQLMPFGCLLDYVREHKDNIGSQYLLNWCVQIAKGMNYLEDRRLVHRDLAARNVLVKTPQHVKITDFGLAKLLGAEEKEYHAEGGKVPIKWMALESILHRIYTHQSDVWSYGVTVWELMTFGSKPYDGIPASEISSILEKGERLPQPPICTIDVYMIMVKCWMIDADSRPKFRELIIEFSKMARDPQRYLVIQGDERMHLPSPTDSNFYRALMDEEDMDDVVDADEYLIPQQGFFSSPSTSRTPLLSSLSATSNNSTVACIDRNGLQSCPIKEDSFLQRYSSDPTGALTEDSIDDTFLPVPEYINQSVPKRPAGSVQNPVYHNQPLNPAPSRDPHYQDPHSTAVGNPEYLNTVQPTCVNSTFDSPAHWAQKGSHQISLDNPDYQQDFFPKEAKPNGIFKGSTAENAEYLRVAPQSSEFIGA
SMILES,composite z-score [1],composite z-score [2],composite z-score [3],z-score [4],composite z-score [5],composite z-score [6],composite z-score [7],composite z-score [8],composite z-score [9],composite z-score [10]
COc1c(C)cc(-c2cc3c(c(-c4ccc(Oc5ccccc5)cc4)n2)[Si](C(C)C)(C(C)C)OC3)cc1C,-0.486,0.187,0.0857,0.391 (inactive),0.0668,-0.278,0.168,-0.069,0.0431,0.51
[N-]=[N+]=NCc1ccccc1C[C@@]1(C(=O)NCC(O)CO)N=C(c2ccc(OCCCO)cc2)O[C@@H]1c1ccccc1CN=[N+]=[N-] (stereo not given in full),1.71,-0.0331,0.884,0.135 (inactive),1.33,0.712,-0.747,-0.203,-0.643,0.688
COCCOC(=O)N1C(=O)[C@@]2(c3cc(C#CCNC(N)=O)ccc31)[C@H](c1ccc(O)cc1)N1[C@H](c3ccccc3)[C@H](c3ccccc3)OC(=O)[C@H]1[C@@H]2C(=O)Nc1nc2ccccc2s1,0.809,0.668,0.476,-0.564 (inactive),1.14,0.306,0.228,0.85,0.562,0.815
COC(=O)c1ccc(C(O)C2C=CC3C(=O)N(c4ccccc4)C(=O)C3N2Nc2ccc(C#N)cc2)o1 (stereo not given),0.969,0.51,0.669,1.28 (inactive),0.989,0.137,0.219,0.311,-0.0752,0.961
COC(=O)[C@@]1(Cc2ccccc2)[C@H]2c3cc(C(=O)N4CCCC4)n(C)c3C[C@H]2CN1C(=O)c1ccccc1,0.762,1.23,0.892,-1.91 (inactive),-0.175,0.237,-0.141,0.803,-0.477,1.1
O=C(CS)NCCCCCCNC(=O)[C@H]1C[C@H]2C(=O)N3CCC[C@H]3C(=O)N2[C@H]1c1cccc(OCCO)c1,1.86,-0.037,-0.109,0.5 (inactive),1.08,1.34,0.543,0.575,0.904,0.683
CCCCC=C[C@@H](NC(=O)c1ccco1)c1ccccc1,0.276,0.373,0.557,0.808 (inactive),0.689,-0.877,0.12,0.296,0.0504,0.809
COc1cc2c(cc1OC)CN(C(=O)[C@@H]1[C@H]3C(=O)O[C@H](c4ccccc4)[C@H](c4ccccc4)N3[C@H](c3ccccc3OCCO)[C@@]13C(=O)Nc1ccc(C#CCNC(N)=O)cc13)CC2,1.58,0.0627,0.281,0.095 (inactive),0.518,1.08,0.245,0.445,0.208,0.922
COc1ccc([Si](C)(C)[C@H]2[C@H](CC(=O)N(CCO)Cc3ccccc3)O[C@@]3(C(=O)N(Cc4cccc(N5CCC5=O)c4)c4ccccc43)[C@@H]2C)cc1,1.32,0.122,0.0014,-2.18 (inactive),0.697,0.599,0.4,0.893,0.696,0.928
O=C1C=CC(=O)[C@@H]2CC(COc3ccccc3)=C3[C@@H](CCc4ccccc4)OB(O)C[C@@H]3[C@H]12,0.403,-0.339,-0.523,2.04 (inactive),0.545,0.34,0.515,0.887,1.07,0.72
[N-]=[N+]=NCc1ccccc1C[C@]1(C(=O)O)N=C(c2ccc(OCCCO)cc2)O[C@H]1c1ccccc1CN=[N+]=[N-],1.07,0.804,1.01,-1.17 (inactive),0.126,0.421,-0.125,0.541,-0.742,0.458
O=C1O[C@H](c2ccccc2)[C@H](c2ccccc2)N2[C@H]1[C@@H](C(=O)O)[C@]1(C(=O)Nc3ccc(C#CC4(O)CCCCCC4)cc31)[C@H]2c1ccc(OCCO)cc1,0.303,0.2,0.388,-0.117 (inactive),0.299,0.132,-0.329,0.418,-0.623,-0.374
COc1ccc([Si](C)(C)[C@H]2[C@H](CCn3cc(CCO)nn3)O[C@@]3(C(=O)N(Cc4ccc(N5CCOC5=O)cc4)c4ccccc43)[C@@H]2C)cc1,1.51,-0.0848,0.236,-0.188 (inactive),0.209,0.625,-0.0252,0.642,0.141,0.766
CCOC(=O)C1=CCC(c2ccc([N+](=O)[O-])cc2)N(S(=O)(=O)c2ccc(C)cc2)C1 (stereo not given),0.376,0.616,0.983,-0.22 (inactive),-0.0502,0.0526,-0.356,0.171,-0.421,1.32
COC(=O)[C@@]1(Cc2ccc(OC)cc2)[C@H]2c3cc(C(=O)N(C)C)n(Cc4c(OC)[nH]cc(C)c4=O)c3C[C@H]2CN1C(=O)c1ccccc1,1.04,1.8,0.628,-1.07 (inactive),0.0004,-0.208,0.197,0.037,-0.41,1.23

# From PubChem BioAssay
